Test results published in PubChem BioAssay (NCATS).
Inconclusive results are not listed. The source made the active and inactive calls. The call rests on the fitted dose curve; in most records, active means well fitted cell-killing curve with a large enough effect; inconclusive means small, poorly fitted or top-dose-only effect, or effect the other way; inactive means flat fitted curve, though single readings scatter. Where a SMILES comes first, the peptide text is derived from it. The star is where a group is joined. Cbz = O=C(OCc1ccccc1)*; CH2F = FC*

Columns and labels:
Assay in all cases: Primary qHTS to identify gynecologic anti-cancer compounds using libraries of approved drugs and bioactive compounds (AID 1345084); further: nearly all actives have a fitted effect of over 55% in size
Conditions in all cases: Gynecologic cancer cell panel viability, ATPlite luminescence, 48 h; series mostly up to 57.5 µM
[1] = test system: OV90
Outline: (§1)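 In this quantitative HTS, cell killing is estimated from loss of ATP-dependent luciferase light. Cells see five compound concentrations over a 48 h exposure.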

[2] = test system: PA-1
Outline: as §1

[3] = test system: SKOV3
Outline: as §1

[4] = test system: Tov-21-G
Outline: as §1

[5] = test system: Tov112D
Outline: as §1
On the % scale 0 is the no-effect control and ±100 the full control effect.

C[C@@H]1O[C@@H](OC2C(O[C@H]3[C@H](O[C@H]4CC[C@@]5(C)C(CC[C@]6(C)C5CC=C5C7CC(C)(C)CC(O)[C@]7(C)CC[C@]56C)C4(C)C)O[C@H](C(=O)O)[C@@H](O)[C@@H]3O)OC(CO)C(O)C2O)[C@H](O)[C@H](O)[C@H]1O (stereo not given in full)
inactive: activity change, negative = cytotoxicity [1] 7.68% [at 11.6 µM] | activity change, negative = cytotoxicity [2] 0.277% [at 11.6 µM] | activity change, negative = cytotoxicity [3] 6.34% [at 11.6 µM] | activity change, negative = cytotoxicity [4] 5% [at 11.6 µM] | activity change, negative = cytotoxicity [5] 11.6% [at 11.6 µM]

COC(=O)C1=C[C@@H](O)[C@@H](O)[C@H](O[C@@H]2O[C@H](CO)[C@@H](O)[C@H](O)[C@H]2OC(=O)/C=C/c2ccccc2)C1
inactive: Potency [1] | Potency [2] | Potency [3] | Potency [4] | Potency [5]

O=S(=O)(O)c1ccc(Nc2ncnc3c2ncn3[C@@H]2O[C@H](CO)[C@@H](O)[C@H]2O)cc1
inactive: Potency [1] | Potency [2] | Potency [3] | Potency [4] | Potency [5]

CCCCS(=O)(=O)NC(Cc1ccc(OCCCCC2CCNCC2)cc1)C(=O)O (stereo not given)
inactive: Potency [1] | Potency [2] | Potency [3] | Potency [4] | Potency [5]

CCC(C)C(C(=O)O)N1Cc2c(OCC=C(C)C)c(C)c(OC)c(C(=O)O)c2C1=O (stereo not given)
inactive: Potency [1] | Potency [2] | Potency [3] | Potency [4] | Potency [5]

O=C(c1c2ccccc2cc2ccccc12)N1CCC(N2CCC[C@@H](C(=O)N3CCOCC3)C2)CC1
inactive: Potency [1] | Potency [2] | Potency [3] | Potency [4] | Potency [5]

C[C@H](O)C(O)(C(=O)OCc1ccccc1NC(=O)CCC(N)C(=O)O)[C@H](C)O (stereo not given in full)
inactive: Potency [1] | Potency [2] | Potency [3] | Potency [4] | Potency [5]

C=C1CC23CC1CCC2C12OC(=O)C(C)(C(O)CC1O)C2C3C(=O)O (stereo not given)
inactive: Potency [1] | Potency [2] | Potency [3] | Potency [4] | Potency [5]

CN1CCc2cc(Cl)c(O)cc2[C@@H](c2cccc3c2OCC3)C1
inactive: Potency [1] | Potency [2] | Potency [3] | Potency [4] | Potency [5]

COC(=O)CC[C@H](NC(=O)[C@H](CC(C)C)NC(=O)OCc1ccccc1)C(=O)N[C@@H](Cc1cnc[nH]1)C(=O)N[C@@H](CC(=O)OC)C(=O)CF (Cbz-LE(OMe)HD(OMe)-CH2F)
inactive: activity change, negative = cytotoxicity [1] 0.73% [at 11.6 µM] | activity change, negative = cytotoxicity [2] -3.2% [at 11.6 µM] | activity change, negative = cytotoxicity [3] -4.39% [at 11.6 µM] | activity change, negative = cytotoxicity [4] 4.92% [at 11.6 µM] | activity change, negative = cytotoxicity [5] 6.4% [at 11.6 µM]

C[C@@H]1O[C@@H](OC2C(CO)OC(OCC3OC(OC(=O)[C@]45CCC(C)(C)CC4C4=CCC6[C@@]7(C)CC[C@@H](O)[C@](C)(C(=O)O)C7CC[C@@]6(C)[C@]4(C)CC5)C(O)C(O)C3O)C(O)C2O)[C@H](O)[C@H](O)[C@H]1O (stereo not given in full)
inactive: activity change, negative = cytotoxicity [1] 8.36% [at 11.6 µM] | activity change, negative = cytotoxicity [2] 29.2% [at 11.6 µM] | activity change, negative = cytotoxicity [3] 5.25% [at 11.6 µM] | activity change, negative = cytotoxicity [4] 6.16% [at 11.6 µM] | activity change, negative = cytotoxicity [5] 2.63% [at 11.6 µM]

OC[C@H]1O[C@@H](OCc2ccccc2)[C@H](O[C@@H]2OC[C@@H](O)[C@H](O)[C@H]2O)[C@@H](O)[C@@H]1O
inactive: Potency [1] | Potency [2] | Potency [3] | Potency [4] | Potency [5]

CC(=O)NC(C(=O)OC1CCC(C)(C)C2CC=C3C(=O)OCC3C12C)C(C)C (stereo not given)
inactive: Potency [1] | Potency [2] | Potency [3] | Potency [4] | Potency [5]

CC1=C(CC/C(C)=C/C(=O)O)[C@@]2(C)CCCC(C)(C)C2CC1=O (stereo not given in full)
inactive: Potency [1] | Potency [2] | Potency [3] | Potency [4] | Potency [5]

C[C@H]1[C@H](C)C[C@@H](C(=O)O)C2CC[C@]3(C)C(=CC[C@@H]4[C@@]5(C)CC[C@H](O)C(C)(C)[C@@H]5CC[C@]43C)[C@@H]21 (stereo not given in full)
inactive: Potency [1] | Potency [2] | Potency [3] | Potency [4] | Potency [5]

CCC(C)C(=O)OC[C@H]1O[C@H](O[C@H]2O[C@H](CO)[C@@H](O)[C@H](O)[C@H]2O)[C@H](O)[C@@H](O)[C@@H]1O (stereo not given in full)
inactive: Potency [1] | Potency [2] | Potency [3] | Potency [4] | Potency [5]

CC(C)=CCC[C@](C)(O[C@@H]1O[C@H](CO[C@@H]2OC[C@H](O)[C@H](O)[C@H]2O)[C@@H](O)[C@H](O)[C@H]1O)[C@H]1CC[C@]2(C)[C@@H]1[C@H](O)C[C@@H]1[C@@]3(C)CC[C@H](O[C@@H]4O[C@H](CO)[C@@H](O)[C@H](O)[C@H]4O[C@@H]4O[C@H](CO)[C@@H](O)[C@H](O)[C@H]4O)C(C)(C)[C@@H]3CC[C@]12C
inactive: Potency [1] | Potency [2] | Potency [3] | Potency [4] | Potency [5]

CC1(C)CC=C(c2cnc3ccccc3c2)c2cc(C(=O)Nc3ccc(C(=O)O)cc3)ccc21
inactive: Potency [1] | Potency [2] | Potency [3] | Potency [4] | Potency [5]

C/C=C/C1OC2=C(C(=O)OC2(C)O)C(O)C1O (stereo not given)
inactive: Potency [1] | Potency [2] | Potency [3] | Potency [4] | Potency [5]

C/C=C/C=C/C(O)=C1/C(=O)[C@]2(C)C3/C(=C(O)/C=C/C=C/C)C(=O)C4(C)C1[C@]1(C)O[C@@]4(O)[C@@]3(C)O[C@@]12O
inactive: Potency [1] | Potency [2] | Potency [3] | Potency [4] | Potency [5]

CC(C/C=C/C(C)(C)O)C1CCC(C)(O)C(O)C1 (stereo not given)
inactive: Potency [1] | Potency [2] | Potency [3] | Potency [4] | Potency [5]

C/C=C(\C)C(=O)OC[C@H]1O[C@@H](O[C@H]2[C@@H](O[C@H]3O[C@H](COC(=O)/C(C)=C/C)[C@@H](O)[C@H](O)[C@H]3O[C@@H]3O[C@H](COC(=O)/C(C)=C/C)[C@@H](O)[C@H](OC(=O)/C(C)=C/C)[C@H]3O)O[C@H](COC(=O)/C(C)=C/C)[C@@H](O)[C@@H]2O)[C@H](O)[C@@H](O)[C@@H]1O
inactive: activity change, negative = cytotoxicity [1] -7.83% [at 11.6 µM] | activity change, negative = cytotoxicity [2] 0.401% [at 11.6 µM] | activity change, negative = cytotoxicity [3] -1.49% [at 11.6 µM] | activity change, negative = cytotoxicity [4] -1.7% [at 11.6 µM] | activity change, negative = cytotoxicity [5] 6.68% [at 11.6 µM]
